Source: PubChem (National Center for Advancing Translational Sciences (NCATS))
NPC1 prom act: NPC1 promoter activation. Huh7 NPC1 promoter luciferase reporter, 24 h. Potency, µM (series often up to 9.22 µM), for the others: at the highest dose activation, most hits filed as activators. actives 2.4% (n = 320,000). AID 485313; also: % of control where 0% means no effect; nearly all actives have a fitted effect of over 60% in size
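In 1536-well qHTS, Huh7 cells harboring an NPC1 promoter–luciferase construct received compound for 24 h; activation was quantified by luminescence following luciferase reagent addition.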
KinaseGlo FLuc: blocks Kinase-Glo luciferase, a counter-screen artifact | Q27757 | Kinase-Glo luciferase, ATP luminescence, 8 min | Potency, µM (highest dose often 38.3 µM), for inactives: top-dose activity change, negative = inhibition, hits mostly inhibitors | actives 0.28% (n = 200,000) | AID 1379; also: % is scaled to controls: 0 for no effect and ±100 for the full control effect; nearly all actives have a fitted effect of over 60% in size
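Substrate mix (final 50 mM imidazole pH 7.2, 50 mM KCl, 7 mM MgCl2, 10 uM ATP, 0.01% Tween 20, 0.05% BSA) plus pin-tool compound, then Kinase-Glo detection mix; 8 min ambient, luminescence read.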
Rab9 prom act: Rab9 promoter activation; Huh7 Rab9 promoter-luciferase reporter, luminescence, 24 h; Potency, µM (titrated, usually from 9.22 µM), for the others: at the highest dose activation, negative = inhibition, usual class: activators; actives 2.8% (n = 320,000); AID 485297; also: % of control where 0% means no effect; nearly all actives have a fitted effect of over 60% in size
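Rab9 promoter-driven luciferase in stably transfected Huh7 cells; 1500 cells/well rested 2 h, exposed to compound in DMSO for 24 h at 37 °C, 5% CO2. Luminescence read 10 min after adding luciferase reagent at ambient temperature.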
FLuc counter: firefly luciferase modulation, counter-screen for miR-21 project. P08659. purified FLuc, Km substrates, luminescence inhibition. Potency, µM (doses to about 57.5 µM), inactives show at the top dose activity change, negative = inhibition, hits mostly inhibitors. actives 6.9% (n = 360,000). AID 588342;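 also: plate controls were vehicle for no effect and reference inhibitor for full effect; nearly all actives have a fitted effect of over 55% in size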
Target sequence (P08659 whole entry, looked up): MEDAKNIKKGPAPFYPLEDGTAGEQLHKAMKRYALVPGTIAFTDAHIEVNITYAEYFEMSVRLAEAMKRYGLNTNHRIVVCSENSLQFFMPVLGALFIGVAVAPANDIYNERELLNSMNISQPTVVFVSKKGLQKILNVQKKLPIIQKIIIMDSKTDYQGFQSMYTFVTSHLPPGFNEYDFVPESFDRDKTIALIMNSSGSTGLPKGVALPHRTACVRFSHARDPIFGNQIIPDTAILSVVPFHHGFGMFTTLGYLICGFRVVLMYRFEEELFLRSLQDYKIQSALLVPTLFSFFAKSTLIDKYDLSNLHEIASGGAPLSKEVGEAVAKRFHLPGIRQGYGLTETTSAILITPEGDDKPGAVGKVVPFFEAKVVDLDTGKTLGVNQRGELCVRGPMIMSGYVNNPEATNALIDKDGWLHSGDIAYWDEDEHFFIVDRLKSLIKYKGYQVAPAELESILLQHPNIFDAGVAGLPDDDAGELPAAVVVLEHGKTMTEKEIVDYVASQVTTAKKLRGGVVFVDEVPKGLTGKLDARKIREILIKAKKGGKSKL
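Biochemical qHTS of compounds, final roughly 60 µM downward over six points, against 10 nM purified firefly luciferase using Km concentrations of substrates (10 uM D-luciferin, 10 uM ATP) in Tris acetate pH 7.5 buffer; luminescence output.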
SMN2 splice enh: enhancers of SMN2 splice variant expression. AID 1458. actives 2.8% (n = 210,000). Potency, µM (doses to about 46.1 µM), without a hit: top-dose activity change, positive = activation, hits mostly activators. HEK293 SMN2-luciferase splicing reporter, luminescence, 30-36 h; also: % of control where 0% means no effect; nearly all actives have a fitted effect of over 55% in size
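qHTS luciferase splicing reporter: luminescence rises when SMN2 exon 7 is included in transfected HEK293 cells. Compound exposure lasted 30-36 h at 37C, with 4.5 mM final sodium butyrate as control, followed by a ONE-Glo read.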
ELG1 genotoxic: induces genotoxicity in HEK293T cells with luciferase-tagged ELG1 | actives 1.3% (n = 330,000) | AID 504466 | HEK293T ELG1-luciferase reporter, luminescence, 16 h | Potency, µM (series often up to 46 µM), for inactives: top-dose activity change, positive = activation, usual class: activators; also: % of control where 0% means no effect; nearly all actives have a fitted effect of over 60% in size
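HEK293T cells expressing luciferase-tagged ELG1 were exposed to compound or DMSO vehicle for 16 hr at 37 °C and 5% CO2. Luciferase activity was then measured with ONE-Glo after 30 min at room temperature.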
* marks the source's active call; other numbers are inactive results; ? = inconclusive; . = no result shown; [ ] = remark or other dose. In the library only some 7.4% were active in any assay of this set; here they are far more common. Calls follow the shape of the dose curve; as a rule, active = well fitted curve in the direction sought with a large enough effect; inconclusive = small, poorly fitted or top-dose-only effect, or another doubt; inactive = no such curve, though single readings can be large; an effect the other way counts as inactive or inconclusive. Potency is read from the fitted curve at half-maximal effect.

SMILES	NPC1 prom act	KinaseGlo FLuc	Rab9 prom act	FLuc counter	SMN2 splice enh	ELG1 genotoxic
Cc1nn(-c2ccccc2)c(C)c1Cc1ccc(O)cc1	?	.	?	24µM*	.	3%
COc1ccc(Cn2c(SCC#N)nc3ccc(N4CCOCC4)cc3c2=O)cc1	3.5µM*	-7%	3.5µM*	?	?	?
COc1ccc2[nH]c(C(=O)N3CCN(Cc4ccccc4)CC3)cc2c1OC	1%	.	4%	15µM*	.	6%
COC(=O)c1ccc(-c2ncc(-c3cccc4ccccc34)o2)cc1	?	3%	1.8µM*	?	11µM*	4%
CCN(CC)S(=O)(=O)c1ccc(C(=O)Oc2cc(C)[nH]c(=O)c2[N+](=O)[O-])cc1	-3%	3%	-2%	3%	3%	1%
Cc1cc(C)c2nc3nc(C)c(C)cc3c(N)c2c1	-17%	3%	-29%	17µM*	-79%	13%
O=C(Nc1nc2ccccc2[nH]1)c1ccccc1	?	11µM*	1.6µM*	1.5µM*	4µM*	0.52µM*
O=C(O)c1ccc(-c2nc(-c3ccccc3)cs2)cc1	1.4µM*	-7%	1µM*	6µM*	10µM*	7%
O=Cc1cn(-c2ccccc2)nc1-c1ccc2c(c1)OCCO2	11%	2%	17%	4.8µM*	13µM*	10%
NC(=O)CC(NSc1ccccc1[N+](=O)[O-])C(=O)O (stereo not given)	-2%	.	21%	0%	.	0%
Cc1nn(Cc2c(Cl)cccc2Cl)c(C)c1NC(=O)c1cc(C(C)C)on1	1%	2%	0%	-1%	3.5µM*	-4%
O=C(COC(=O)c1n[nH]c2ccccc12)NCCc1ccccc1	.	.	.	.	.	0%
O=C(COC(=O)/C=C/c1ccc2c(c1)OCO2)Nc1ccccc1	-10%	-7%	4%	21µM*	0%	6%
COc1ccc(N/C=C/C(=O)c2ccc(Cl)cc2)cc1	0.79µM*	-6%	0.71µM*	0.6µM*	4.5µM*	3.7µM*
CC(=O)c1cccc(N(C(=O)CNC(=O)c2ccco2)C(C(=O)NCc2ccco2)c2ccccc2)c1 (stereo not given)	-1%	1%	-11%	1%	.	1%
CCC(=O)N1c2ccccc2[C@@H](N(C(C)=O)c2ccccc2)C[C@H]1C	2%	2%	14%	0%	7.9µM*	23µM*
CCOc1ccccc1Nc1nnc(SCC(=O)NC2CC2)s1	.	.	.	.	.	3%
Cn1c(-c2ccc(Cl)cc2)cnc1N	9%	0%	7%	0%	-4%	-2%
O=C(Nc1ccc2nc(SCc3ccccc3)sc2c1)c1cccc(F)c1	.	.	.	-13%	.	.
O=C1C(=O)N(CCN2CCOCC2)C(c2ccccn2)/C1=C(/O)c1ccc(F)cc1 (stereo not given)	5%	1%	-5%	-2%	1%	3%
Cc1ccc(S(=O)(=O)N2CCN(C(=O)CCC(=O)NCc3ccc(F)cc3)CC2)cc1	-2%	2%	-6%	4%	10%	-2%
Cc1ccc2nc(N/N=C/c3ccccc3C#N)nc(-c3ccccc3)c2c1	1%	4%	7%	11µM*	-8%	-6%
O=C(Nc1ccc(N2CCOCC2)c(Cl)c1)c1ccccc1Cl	26%	1%	?	27µM*	.	?
COC(=O)c1ccc(/C(O)=C(\C#N)c2nc3ccccc3s2)cc1	2.8µM*	.	3.2µM*	7.6µM*	.	3%
Oc1ccc2ccccc2c1C=Nc1ccccc1Br	-4%	.	2%	11µM*	.	0%
SMILES	NPC1 prom act	KinaseGlo FLuc	Rab9 prom act	FLuc counter	SMN2 splice enh	ELG1 genotoxic
COc1ccc(Cl)cc1N(C(C)C(=O)NC1CCCC1)S(C)(=O)=O (stereo not given)	-1%	1%	2%	1%	2%	0%
CC(C)n1c(-c2ccc(N(C)C)cc2)nc2ccccc21	1%	-10%	?	7.6µM*	10%	18%
COc1ccccc1N=Nc1c(C)[nH]n(-c2ccccc2)c1=O	?	.	?	11µM*	.	-3%
COc1ccc(CC(=O)Nc2cc(-c3nc4cccnc4s3)ccc2C)cc1	.	.	.	0.67µM*	.	.
COc1ccc2nc3ccccc3nc2c1N	2.2µM*	.	3.2µM*	4.8µM*	.	18µM*
CCS(=O)(=O)c1nc(S(=O)(=O)c2ccc(C)cc2)c(N2CC(C)CC(C)C2)s1 (stereo not given)	-1%	.	-6%	0%	.	-6%
CC(C)OCCCn1c(SCC(=O)Nc2ccc(F)cc2)nc2c(sc3ccccc32)c1=O	.	.	.	0%	.	.
COc1cc(NC(=S)N2CCC(C(N)=O)CC2)c(OC)cc1Cl	1%	1%	-3%	-2%	5%	0%
FC(F)Oc1ccc(NC(=S)NC2CCCCCCC2)cc1	23%	.	28%	19µM*	.	-12%
Cc1ccc2nc3ccc(N4CCCC4)nn3c(=O)c2c1	2.2µM*	-3%	1.6µM*	11µM*	16µM*	?
CC[N+](CC)(CC)CC(=O)Nc1ccc(SC(F)F)cc1	-7%	-1%	0%	-2%	1%	-1%
CN1C(=O)CC(C(=O)Nc2ccccc2F)SC1=Nc1ccc2c(c1)OCO2 (stereo not given)	-2%	2%	-1%	-1%	-5%	6%
COc1nc(-c2ccccc2)ccc1-c1noc(-c2ccccc2F)n1	?	-3%	?	5.4µM*	29%	?
O=C(CN1C(=O)c2ccccc2S1(=O)=O)N1CCCCC1	?	.	2.5µM*	2%	.	16µM*
COc1ccccc1NS(=O)(=O)c1cccc(C(=O)N/N=C2\CC(=O)CC(C)(C)C2)c1	0%	2%	0%	-2%	-10%	1%
Cc1cc(=O)oc2cc(NC(=S)NNC(=O)c3c(Cl)cnn3C)ccc12	0.45µM*	.	0.89µM*	1.5µM*	.	?
Cc1nc(-c2ccc(NC(=O)c3ccco3)cc2)cs1	?	.	?	0.067µM*	.	0.21µM*
